Targets with a hit are over-represented here; the source holds about 7,900 in all. About 0.6% of all pairs of compound and target were hits.

UniProt Q13418, sequence (Q13418 whole entry, looked up): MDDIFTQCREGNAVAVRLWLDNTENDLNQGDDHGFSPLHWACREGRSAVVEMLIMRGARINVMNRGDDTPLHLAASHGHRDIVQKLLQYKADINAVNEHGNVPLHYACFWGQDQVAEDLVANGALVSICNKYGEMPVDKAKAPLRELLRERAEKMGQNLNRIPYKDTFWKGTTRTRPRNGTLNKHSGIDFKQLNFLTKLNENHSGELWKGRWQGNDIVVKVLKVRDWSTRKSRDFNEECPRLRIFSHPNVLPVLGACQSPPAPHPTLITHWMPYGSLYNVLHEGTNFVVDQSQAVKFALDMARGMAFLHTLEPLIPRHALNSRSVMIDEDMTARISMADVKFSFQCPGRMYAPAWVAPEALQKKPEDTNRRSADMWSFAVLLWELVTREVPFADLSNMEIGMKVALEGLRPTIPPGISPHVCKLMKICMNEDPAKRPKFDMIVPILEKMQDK
UniProt O15021, sequence (O15021 whole entry, looked up): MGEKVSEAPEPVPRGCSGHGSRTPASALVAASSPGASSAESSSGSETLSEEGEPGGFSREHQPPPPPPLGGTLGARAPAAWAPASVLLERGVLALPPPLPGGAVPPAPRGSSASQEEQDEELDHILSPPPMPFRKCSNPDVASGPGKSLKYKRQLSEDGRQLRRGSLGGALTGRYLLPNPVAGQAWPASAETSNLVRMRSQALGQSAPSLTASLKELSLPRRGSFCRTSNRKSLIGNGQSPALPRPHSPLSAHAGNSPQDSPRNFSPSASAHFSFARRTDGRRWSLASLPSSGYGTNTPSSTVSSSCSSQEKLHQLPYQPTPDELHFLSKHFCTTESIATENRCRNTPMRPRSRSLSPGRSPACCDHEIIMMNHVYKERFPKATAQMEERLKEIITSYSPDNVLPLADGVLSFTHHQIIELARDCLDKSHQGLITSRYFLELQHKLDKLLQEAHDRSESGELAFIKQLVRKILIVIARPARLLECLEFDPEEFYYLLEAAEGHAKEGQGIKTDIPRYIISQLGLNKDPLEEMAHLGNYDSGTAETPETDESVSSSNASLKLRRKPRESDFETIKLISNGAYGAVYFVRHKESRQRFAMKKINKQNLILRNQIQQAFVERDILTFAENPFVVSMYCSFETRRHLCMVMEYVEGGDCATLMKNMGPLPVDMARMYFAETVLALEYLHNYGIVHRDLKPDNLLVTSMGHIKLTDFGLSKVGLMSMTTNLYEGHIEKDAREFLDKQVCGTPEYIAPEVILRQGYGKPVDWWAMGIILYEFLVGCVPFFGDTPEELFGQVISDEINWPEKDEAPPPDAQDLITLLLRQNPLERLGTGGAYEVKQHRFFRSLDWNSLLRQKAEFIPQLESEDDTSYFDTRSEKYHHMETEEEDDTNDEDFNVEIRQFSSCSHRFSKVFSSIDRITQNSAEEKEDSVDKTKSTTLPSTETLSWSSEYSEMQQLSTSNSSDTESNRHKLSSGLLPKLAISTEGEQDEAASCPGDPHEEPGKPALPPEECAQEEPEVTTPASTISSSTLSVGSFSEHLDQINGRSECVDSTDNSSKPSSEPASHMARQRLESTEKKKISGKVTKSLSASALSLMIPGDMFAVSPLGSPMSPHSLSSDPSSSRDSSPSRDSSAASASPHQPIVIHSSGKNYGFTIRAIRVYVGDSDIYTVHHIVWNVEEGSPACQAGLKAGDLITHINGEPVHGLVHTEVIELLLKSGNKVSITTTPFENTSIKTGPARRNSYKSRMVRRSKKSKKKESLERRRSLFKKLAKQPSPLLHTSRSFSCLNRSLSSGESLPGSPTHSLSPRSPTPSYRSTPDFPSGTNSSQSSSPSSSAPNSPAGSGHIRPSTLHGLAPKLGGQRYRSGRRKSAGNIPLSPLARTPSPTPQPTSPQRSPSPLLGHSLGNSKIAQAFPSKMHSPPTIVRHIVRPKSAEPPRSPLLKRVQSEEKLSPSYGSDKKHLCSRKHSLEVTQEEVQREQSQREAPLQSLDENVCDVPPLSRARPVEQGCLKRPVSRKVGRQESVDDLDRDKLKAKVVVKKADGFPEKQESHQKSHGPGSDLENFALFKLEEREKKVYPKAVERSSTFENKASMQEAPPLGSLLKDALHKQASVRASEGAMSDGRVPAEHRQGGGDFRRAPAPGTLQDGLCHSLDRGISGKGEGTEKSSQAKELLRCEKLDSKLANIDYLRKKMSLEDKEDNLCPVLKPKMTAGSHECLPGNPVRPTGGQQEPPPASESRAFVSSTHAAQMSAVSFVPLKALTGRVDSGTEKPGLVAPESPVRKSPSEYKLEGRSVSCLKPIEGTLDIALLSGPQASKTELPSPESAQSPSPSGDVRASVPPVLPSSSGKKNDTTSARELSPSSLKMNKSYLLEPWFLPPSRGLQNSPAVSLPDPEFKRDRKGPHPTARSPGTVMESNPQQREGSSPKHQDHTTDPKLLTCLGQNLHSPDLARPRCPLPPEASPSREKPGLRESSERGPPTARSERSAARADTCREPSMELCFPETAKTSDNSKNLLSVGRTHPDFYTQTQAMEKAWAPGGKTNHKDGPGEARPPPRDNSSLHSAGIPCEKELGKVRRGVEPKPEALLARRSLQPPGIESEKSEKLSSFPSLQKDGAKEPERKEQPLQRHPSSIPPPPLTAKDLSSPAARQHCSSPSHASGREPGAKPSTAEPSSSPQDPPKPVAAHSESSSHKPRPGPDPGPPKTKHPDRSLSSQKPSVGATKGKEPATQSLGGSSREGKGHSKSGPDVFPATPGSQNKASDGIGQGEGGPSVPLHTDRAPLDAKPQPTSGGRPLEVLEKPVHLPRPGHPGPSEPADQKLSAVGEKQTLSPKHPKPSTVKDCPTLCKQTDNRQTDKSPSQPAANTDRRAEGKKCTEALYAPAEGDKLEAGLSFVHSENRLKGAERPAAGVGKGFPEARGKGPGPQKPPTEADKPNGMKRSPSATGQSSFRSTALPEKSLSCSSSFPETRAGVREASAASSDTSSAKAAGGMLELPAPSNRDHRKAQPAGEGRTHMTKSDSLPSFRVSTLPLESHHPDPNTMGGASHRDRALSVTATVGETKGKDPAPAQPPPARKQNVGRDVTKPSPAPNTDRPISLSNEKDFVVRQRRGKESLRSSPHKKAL
UniProt P13473, sequence (P13473 whole entry, looked up): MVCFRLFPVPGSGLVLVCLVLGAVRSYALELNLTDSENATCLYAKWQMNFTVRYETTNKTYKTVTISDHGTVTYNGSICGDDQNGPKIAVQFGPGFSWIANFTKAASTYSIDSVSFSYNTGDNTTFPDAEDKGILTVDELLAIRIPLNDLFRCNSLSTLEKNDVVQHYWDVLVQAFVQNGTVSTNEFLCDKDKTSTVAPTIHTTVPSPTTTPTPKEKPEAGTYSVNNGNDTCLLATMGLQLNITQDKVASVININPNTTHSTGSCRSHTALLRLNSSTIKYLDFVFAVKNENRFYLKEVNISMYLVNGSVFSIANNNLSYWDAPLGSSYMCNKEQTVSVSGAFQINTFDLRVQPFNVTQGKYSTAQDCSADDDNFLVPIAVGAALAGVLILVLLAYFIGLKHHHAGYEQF
UniProt Q96P70, sequence (Q96P70 whole entry, looked up): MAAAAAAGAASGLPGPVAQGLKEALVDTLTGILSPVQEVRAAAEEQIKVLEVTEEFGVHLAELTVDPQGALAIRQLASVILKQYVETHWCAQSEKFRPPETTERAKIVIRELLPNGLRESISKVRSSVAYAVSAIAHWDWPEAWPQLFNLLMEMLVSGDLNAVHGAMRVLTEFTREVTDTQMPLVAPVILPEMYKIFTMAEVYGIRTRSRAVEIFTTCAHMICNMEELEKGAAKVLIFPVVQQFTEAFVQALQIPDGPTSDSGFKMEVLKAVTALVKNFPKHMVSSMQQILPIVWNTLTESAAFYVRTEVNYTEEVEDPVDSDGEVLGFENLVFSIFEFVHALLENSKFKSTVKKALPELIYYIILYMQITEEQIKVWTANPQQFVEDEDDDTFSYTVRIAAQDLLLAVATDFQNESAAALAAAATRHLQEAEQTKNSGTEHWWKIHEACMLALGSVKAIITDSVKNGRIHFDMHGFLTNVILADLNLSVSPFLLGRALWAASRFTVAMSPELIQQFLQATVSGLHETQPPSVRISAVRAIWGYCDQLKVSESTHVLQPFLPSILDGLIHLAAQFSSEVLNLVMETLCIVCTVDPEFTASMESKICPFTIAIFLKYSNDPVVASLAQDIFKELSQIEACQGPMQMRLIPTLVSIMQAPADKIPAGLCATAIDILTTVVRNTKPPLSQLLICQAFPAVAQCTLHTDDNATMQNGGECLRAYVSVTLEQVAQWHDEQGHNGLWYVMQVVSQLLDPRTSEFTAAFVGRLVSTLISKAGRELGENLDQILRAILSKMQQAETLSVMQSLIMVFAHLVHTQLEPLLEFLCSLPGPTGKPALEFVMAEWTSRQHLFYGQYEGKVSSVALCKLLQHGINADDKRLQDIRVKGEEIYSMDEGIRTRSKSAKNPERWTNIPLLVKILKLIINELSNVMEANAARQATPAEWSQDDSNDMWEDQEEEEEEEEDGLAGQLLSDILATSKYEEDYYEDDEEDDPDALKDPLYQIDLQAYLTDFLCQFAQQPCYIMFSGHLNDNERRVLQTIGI
UniProt O94889, sequence (O94889 whole entry, looked up): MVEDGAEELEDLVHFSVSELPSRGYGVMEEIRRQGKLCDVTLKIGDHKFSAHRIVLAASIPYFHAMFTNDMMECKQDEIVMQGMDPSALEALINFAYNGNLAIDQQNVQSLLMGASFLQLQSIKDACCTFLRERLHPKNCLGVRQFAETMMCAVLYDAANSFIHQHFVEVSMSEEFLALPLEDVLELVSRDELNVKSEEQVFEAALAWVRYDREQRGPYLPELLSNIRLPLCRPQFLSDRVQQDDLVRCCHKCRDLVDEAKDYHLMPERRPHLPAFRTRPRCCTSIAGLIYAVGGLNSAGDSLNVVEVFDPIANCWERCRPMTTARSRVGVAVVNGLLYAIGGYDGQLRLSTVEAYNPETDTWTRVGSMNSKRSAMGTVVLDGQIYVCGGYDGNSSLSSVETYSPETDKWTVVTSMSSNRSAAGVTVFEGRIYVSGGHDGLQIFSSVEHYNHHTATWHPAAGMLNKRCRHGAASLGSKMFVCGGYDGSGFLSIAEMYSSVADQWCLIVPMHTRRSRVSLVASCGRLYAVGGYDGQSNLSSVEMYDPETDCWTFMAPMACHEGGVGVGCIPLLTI

Compound in one experiment: NC(=O)Nc1cc(-c2cccc(F)c2)sc1C(=O)N[C@H]1CCCNC1
The experiment can be described thus: log2 fold change, soluble protein after heating vs DMSO (PISA); higher = thermal stabilisation; K562 cells, 10 uM, 30 min; active = over 0.2 and 3.5 SD of the protein, either way, in both replicates (recomputed). The method, boiled down:
(§1)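 K562 cells at 2×10^6 cells/mL were given 10 μM compound for 30 min. Aliquots then went through 3 min of heating across 48°C-58°C, were pooled, and were extracted in PBS with 0.5% NP-40 at 4°C, and the supernatant after 21,000xg for 90 min was quantified by TMTpro 16plex LC-MS/MS with channel sums equalised. Thermal stability relative to control samples, from duplicates, is given as log2 fold change.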
In the case of LMNA (UniProt P02545), the log2 fold change is 0.205 (inactive).
On the same count and under the same terms, the value for MAP4 (UniProt E7EVA0) was 0.162 (inactive).
The same measure, in the same setting: the value for LMBRD1 (UniProt Q9NUN5) was 0.006 (inactive); that for MFSD11 (UniProt O43934) was 0.035 (inactive); that for KLHL18 (UniProt O94889) was 0.132 (inactive).
On the same count and under the same terms, then L2HGDH (UniProt Q9H9P8), with -0.035 (inactive); and INPP1 (UniProt P49441), with -0.11 (inactive); and MAPKAPK2 (UniProt P49137), with 0.12 (inactive).
For LRRFIP1 (UniProt Q32MZ4), the log2 fold change is -0.027 (inactive).
On the same count and under the same terms, the value for LTN1 isoform 3 (UniProt O94822) was 0.024 (inactive); that for MARK3 (UniProt P27448) was -0.125 (inactive); that for MICOS13 (UniProt Q5XKP0) was -0.018 (inactive).
Same read-out and setting: the value for MAP1LC3B2 (UniProt A6NCE7) was -0.023 (inactive).
Same read-out and setting: then MFSD1 isoform 6 (UniProt Q9H3U5), with 0.02 (inactive).
Regarding KPNA6 (UniProt O60684), the log2 fold change was 0.01 (inactive).
As to LPIN1 isoform 7 (UniProt Q14693), the log2 fold change is -0.006 (inactive).
With LAMP2 (UniProt P13473), the log2 fold change is -0.013 (inactive).
As to MCCC2 (UniProt Q9HCC0), the log2 fold change is 0.047 (inactive).
With MED17 (UniProt Q9NVC6), the log2 fold change is 0.068 (inactive).
Still for that read-out and setting: the value for IPO9 (UniProt Q96P70) was 0.059 (inactive); that for KCTD2 (UniProt Q14681) was -0.524 (inactive); that for MCL1 (UniProt Q07820) was -0.074 (inactive).
Same read-out and setting: then ILK (UniProt Q13418), with -0.236 (inactive); and IMMT isoform 2 (UniProt Q16891), with 0 (inactive).
On the same count and under the same terms, then KTN1 (UniProt Q86UP2), with 0.036 (inactive); and MAGEC2 (UniProt Q9UBF1), with 0.013 (inactive).
In the case of IKZF1 (UniProt Q13422), the log2 fold change was 0.164 (inactive).
Take MAPKAPK5 (UniProt Q8IW41): the log2 fold change was 0.382 (active).
For IWS1 (UniProt Q96ST2), the log2 fold change is -0.049 (inactive).
Turning to MIER1 isoform 12 (UniProt Q8N108), the log2 fold change is -0.026 (inactive).
KIAA1324L (UniProt A8MWY0): the log2 fold change was -0.016 (inactive).
On the same count and under the same terms, the value for MIEF1 (UniProt Q9NQG6) was -0.001 (inactive); that for KPNA1 (UniProt P52294) was -0.02 (inactive).
On the same count and under the same terms, then MARCKSL1 (UniProt P49006), with -0.02 (inactive); and MIF (UniProt P14174), with -0.059 (inactive); and IRF3 (UniProt Q14653), with 0.221 (active).
Still for that read-out and setting: the value for MAST4 (UniProt O15021) was -0.217 (inactive); that for ME2 (UniProt P23368) was -0.015 (inactive).

Compound in the next experiment: NC(=O)c1cnc(N[C@@H]2CCCC[C@@H]2N)nc1Nc1cccc(-n2nccn2)c1
The experiment is described as above. The method, boiled down: as §1
As for LMNA (UniProt P02545), the log2 fold change was -0.013 (inactive).
Same read-out and setting: the value for MAP4 (UniProt E7EVA0) was 0.165 (inactive).
On the same count and under the same terms, then LMBRD1 (UniProt Q9NUN5), with 0.046 (inactive); and MFSD11 (UniProt O43934), with 0.038 (inactive); and KLHL18 (UniProt O94889), with -0.034 (inactive).
Turning to L2HGDH (UniProt Q9H9P8), the log2 fold change was -0.026 (inactive).
Same read-out and setting: then INPP1 (UniProt P49441), with -0.035 (inactive); and MAPKAPK2 (UniProt P49137), with 0.035 (inactive).
As for LRRFIP1 (UniProt Q32MZ4), the log2 fold change was 0.015 (inactive).
LTN1 isoform 3 (UniProt O94822): the log2 fold change was -0.079 (inactive).
The same measure, in the same setting: then MARK3 (UniProt P27448), with -0.181 (inactive); and MICOS13 (UniProt Q5XKP0), with -0.023 (inactive); and MAP1LC3B2 (UniProt A6NCE7), with -0.022 (inactive).
The same measure, in the same setting: the value for MFSD1 isoform 6 (UniProt Q9H3U5) was -0.066 (inactive); that for KPNA6 (UniProt O60684) was -0.007 (inactive); that for LPIN1 isoform 7 (UniProt Q14693) was -0.011 (inactive).
For LAMP2 (UniProt P13473), the log2 fold change was 0.043 (inactive).
With MCCC2 (UniProt Q9HCC0), the log2 fold change is -0.014 (inactive).
On the same count and under the same terms, the value for MED17 (UniProt Q9NVC6) was -0.33 (active); that for IPO9 (UniProt Q96P70) was -0.072 (inactive).
As for KCTD2 (UniProt Q14681), the log2 fold change is -0.195 (inactive).
Still for that read-out and setting: the value for MCL1 (UniProt Q07820) was -0.33 (inactive).
As to ILK (UniProt Q13418), the log2 fold change is -0.125 (inactive).
For IMMT isoform 2 (UniProt Q16891), the log2 fold change is -0.045 (inactive).
Take KTN1 (UniProt Q86UP2): the log2 fold change is 0.06 (inactive).
With MAGEC2 (UniProt Q9UBF1), the log2 fold change is -0.037 (inactive).
On to IKZF1 (UniProt Q13422), for which the log2 fold change is -0.084 (inactive).
The same measure, in the same setting: the value for MAPKAPK5 (UniProt Q8IW41) was 0.029 (inactive); that for IWS1 (UniProt Q96ST2) was 0.034 (inactive).
In the case of MIER1 isoform 12 (UniProt Q8N108), the log2 fold change is -0.03 (inactive).
The same measure, in the same setting: the value for KIAA1324L (UniProt A8MWY0) was -0.015 (inactive); that for MIEF1 (UniProt Q9NQG6) was -0.14 (inactive).
As for KPNA1 (UniProt P52294), the log2 fold change is -0.014 (inactive).
The same measure, in the same setting: then MARCKSL1 (UniProt P49006), with 0.028 (inactive); and MIF (UniProt P14174), with 0.092 (inactive).
On to IRF3 (UniProt Q14653), for which the log2 fold change is -0.021 (inactive).
Same read-out and setting: the value for MAST4 (UniProt O15021) was -0.038 (inactive); that for ME2 (UniProt P23368) was -0.034 (inactive).

(Values after the supplement of paper PMC10849652.)
